Measured values published in PubChem BioAssay (NCI).
Compounds without any hit were thinned out: in the full panel of roughly 79,000, 15% have a hit. Cut-off read from the data, not from the text of the source: active = growth inhibition above about 70%; inactive = the rest.

Key:
[1] = NCI Yeast Anticancer Drug Screen. Data for the rad50 strain (AID 155);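 note: 0% = growth of vehicle-only cultures of the same strain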; conditions: S. cerevisiae rad50 strain growth inhibition; at 50.0 µM; stronger effect = higher value
In short: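 Genetically altered yeast (DNA repair pathway); compound treatment; growth inhibition vs vehicle ctrl.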

[2] = NCI Yeast Anticancer Drug Screen. Data for the mec2-1 strain (AID 157); conditions: S. cerevisiae mec2-1 strain, at 50.0 µM, stronger effect = higher value
In short: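 Using mec2-1 yeast: add compound, measure growth, express inhibition versus vehicle-treated cultures.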

[3] = NCI Yeast Anticancer Drug Screen. Data for the sgs1 mgt1 strain (AID 161);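 note: 0% = growth of cultures given vehicle only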; conditions: S. cerevisiae sgs1 mgt1 strain, at 50.0 µM, stronger effect = higher value
In short: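 Percent growth inhibition was derived by comparing compound-exposed mutant yeast with vehicle-exposed cultures. The strain carries alterations in DNA damage repair.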

[4] = NCI Yeast Anticancer Drug Screen. Data for the cln2 rad14 strain (AID 165);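 note: 0% = growth equal to vehicle treated cultures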; conditions: S. cerevisiae cln2 rad14 strain, at 50.0 µM, stronger effect = higher value
In short: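 Yeast strain cln2 rad14, bearing defects in cell cycle control and DNA repair, serves as the test system; values reflect growth inhibition compared with vehicle.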

[5] = NCI Yeast Anticancer Drug Screen. Data for the bub3 strain (AID 167); conditions: S. cerevisiae bub3 mutant strain, at 50.0 µM, stronger effect = higher value
In short: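 Yeast carrying a defined mutation is treated with each compound, and growth is compared with that of vehicle-exposed cells to give inhibition.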

[6] = NCI Yeast Anticancer Drug Screen. Data for the mlh1 rad18 strain (AID 175); conditions: S. cerevisiae mlh1 rad18 strain growth inhibition; at 50.0 µM; stronger effect = higher value
In short: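 Steps: expose repair-defective yeast to compound; measure growth; express inhibition against vehicle-treated controls.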

Measured: growth inhibition

O=[Te]=O
inactive: [1] 20.4% | [2] -8.15% | [3] 17.4% | [4] 5% | [5] 5.55% | [6] 11.4%

O=S1(=O)N2CN3CCN(C2)CN1C3
inactive: [1] 36.5% | [2] 40.4% | [3] 31.4% | [4] -25.3% | [5] 12.1% | [6] 34%

ClCCN(CCCl)c1ccc(C2=Nc3cccc4cccc(c34)N2)cc1
inactive: [1] 3.65% | [2] 9.8% | [3] 6.75% | [4] -0.25% | [5] -8.05% | [6] 5.05%

COC(=O)C(C)NP(=O)(N1CC1)N1CC1 (stereo not given)
inactive: [1] 1.5% | [2] -2.25% | [3] -5.05% | [4] -10.2% | [5] -7.85% | [6] -14.3%

COC(=O)C1=C(C)N2CCCOC2(C)C(C(=O)OC)C1c1cccc(Cl)c1 (stereo not given)
inactive: [1] 61.4% | [2] 16.6% | [3] 40.5% | [4] 29.1% | [5] 44.4% | [6] 61.5%

CCCCCCCCOC(=O)c1ccccc1C(=O)OCCCCCCCC
inactive: [1] -0.95% | [2] -3.35% | [3] 18.6% | [4] 9.25% | [5] -3.95% | [6] -5.5%

CC1CN1P1(N2CC2C)=NP(N2CC2C)(N2CC2C)=NP(N2CC2C)(N2CC2C)=N1 (stereo not given)
inactive: [1] -2.45% | [2] 1.3% | [3] 2.75% | [4] 15.7% | [5] -2.2% | [6] 5.5%

Cc1cccc[c]1[Sb](=[O])([OH])[OH]
inactive: [1] 6.6% | [2] -10.2% | [3] -15.9% | [4] -7.35% | [5] -17.2% | [6] -2.7%

C=CCN1CCC23c4c5ccc(O)c4OC2C(=NN=C2CCC4(O)C6Cc7ccc(O)c8c7C4(CCN6CC=C)C2O8)CCC3(O)C1C5 (stereo not given)
inactive: [1] 3.4% | [2] 2.5% | [3] 10% | [4] 27.4% | [5] 2.1% | [6] 32.2%

CC1(C)CC(O)CC(C)(C)N1O
inactive: [1] 21.8% | [2] 15.8% | [3] 37% | [4] 22.2% | [5] 20.2% | [6] 16.4%

COc1ccc(CC2OC3(CCCCC3)CC3CCCCN32)cc1 (stereo not given)
inactive: [1] 23.2% | [2] 13.9% | [3] 11.5% | [4] 7.65% | [5] -5.6% | [6] 6%

C=CC[NH-].C=CC[NH-].CC(=O)CC(C)=O.CC(=O)CC(C)=O.[Ni+2]
inactive: [1] -2.65% | [2] -6.75% | [3] -7.4% | [4] -9.35% | [5] -1.1% | [6] -3.35%

CC(=O)c1ccc(NC(O)C(Cl)(Cl)Cl)cc1 (stereo not given)
inactive: [1] 5.75% | [2] 18.9% | [3] -0.25% | [4] -12.2% | [5] 18.8% | [6] 22.4%

O=[N+]([O-])c1ccc(C2C3C(c4ccccc4)=NCCCN32)cc1 (stereo not given)
inactive: [1] -0.2% | [2] 12.2% | [3] -8% | [4] -15.2% | [5] -12.2% | [6] -14.7%

COP1(=S)OCC(C(C)(C)C)CO1 (stereo not given)
inactive: [1] 7.1% | [2] 1.2% | [3] -2.1% | [4] -14.4% | [5] 25.9% | [6] -3.55%

O=c1c(O)c(-c2ccccc2)oc2ccccc12.[Zn+2]
inactive: [1] -6.95% | [2] 7.25% | [3] 20.2% | [4] -41% | [5] 24.9% | [6] 27.6%

NC1(O)C(=O)NC(=O)NC1=O
inactive: [1] -21.4% | [2] -30% | [3] -18.9% | [4] -28.1% | [5] -4.05% | [6] 5.85%

CCOP(=O)(N=S=O)OCC
inactive: [1] 5.75% | [2] -13.5% | [3] -4.05% | [4] -28.2% | [5] 7.95% | [6] -2.2%

COc1ccc(C2=CC3=CCC4C(CCC5(C)C(O)CCC45)C3(C)CC2)s1 (stereo not given)
inactive: [1] 19.2% | [2] 11.7% | [3] 29.6% | [4] -0.6% | [5] -0.1% | [6] 26.1%

Cc1sc2cccc[n+]2c1C
inactive: [1] 5.85% | [2] -12.9% | [3] -8.95% | [4] -8.95% | [5] -3.4% | [6] -14.4%
